PubChem BioAssay (Tox21)
Records with an inconclusive call do not appear. The source made the active and inactive calls. Unless noted, the call rests on the fitted dose curve; in most records, active means well fitted curve in the direction sought with a large enough effect in the repeat runs; inconclusive means weak or mixed curves; inactive means no such curve, though single readings can be large; an effect the other way counts as inactive or inconclusive.

How the values were obtained:
[1] = A CellTox Green Cytotoxicity Assay to monitor cytotoxicity in HEK293 cells - 32 hour (AID 1224881); further: nearly all actives have a fitted effect of over 40% in size
In short: (§1)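 HEK293 cells premixed with CellTox Green dye were seeded at 600 cells/well and left 5 h at 37 C/5% CO2 before pin transfer of 23 nL compound in DMSO. Fluorescence from dye bound to dead-cell DNA was read during 40 h treatment.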

[2] = A CellTox Green Cytotoxicity Assay to monitor cytotoxicity in HepG2 cells - 0 hour (AID 1224882); further: nearly all actives have a fitted effect of over 35% in size
In short: (§2)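 HepG2 cells were seeded together with the CellTox Green dye at 600 cells/well, left 5 h at 37 C/5% CO2, then given compounds in DMSO. Fluorescence from dye bound to dead-cell DNA was read repeatedly over 40 h of treatment at 37 C.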

[3] = A CellTox Green Cytotoxicity Assay to monitor cytotoxicity in HepG2 cells - 32 hour (AID 1224883); further: nearly all actives have a fitted effect of over 50% in size
In short: as §2

[4] = A CellTox Green Cytotoxicity Assay to monitor cytotoxicity in HEK293 cells - 8 hour (AID 1224884); further: nearly all actives have a fitted effect of over 35% in size
In short: as §1

[5] = qHTS RealTime-Glo MT Cell Viability Assay in HepG2 cells - 16 hour (AID 1224885); further: nearly all actives have a fitted effect of over 50% in size
In short: (§3)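 Tox21 10K library screened in qHTS format on HepG2 cells carrying RealTime-Glo reagents. Compounds were added after a 5 h preincubation, and the luminescent signal from continuous culture was measured repeatedly during 40 h treatment.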

[6] = qHTS RealTime-Glo MT Cell Viability Assay in HEK293 cells - 24 hour (AID 1224886); further: top concentration of the series differs between compounds; nearly all actives have a fitted effect of over 50% in size
In short: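 Luminescence generated by NanoLuc from substrate produced by living HEK293 cells served as the viability signal. Each value reflects the reading at its stated time point during continuous 40 h compound exposure at 37 C.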

[7] = qHTS RealTime-Glo MT Cell Viability Assay in HEK293 cells - 8 hour (AID 1224887); further: top concentration of the series differs between compounds; nearly all actives have a fitted effect of over 50% in size
In short: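 HEK293 cells mixed with RealTime-Glo reagents (NanoLuc plus cell-permeant prosubstrate) at 600 cells/well, preincubated 5 h at 37 C/5% CO2, then given 23 nL compound in DMSO. Nonlytic luminescence from viable cells was read at 0, 8, 16, 24, 32 and 40 h.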

[8] = A CellTox Green Cytotoxicity Assay to monitor cytotoxicity in HEK293 cells - 16 hour (AID 1224888); further: nearly all actives have a fitted effect of over 35% in size
In short: as §1

[9] = qHTS RealTime-Glo MT Cell Viability Assay in HepG2 cells - 0 hour (AID 1224889); further: nearly all actives have a fitted effect of over 50% in size
In short: as §3

[10] = A CellTox Green Cytotoxicity Assay to monitor cytotoxicity in HepG2 cells - 8 hour (AID 1224890); further: nearly all actives have a fitted effect of over 45% in size
In short: as §2

[11] = qHTS assay to identify small molecule antagonists of the estrogen receptor alpha (ER-alpha) signaling pathway using the BG1 cell line in the presence of 0.1 nM 17-beta-estradiol - cell viability counter screen (AID 1259241); further: nearly all actives have a fitted effect of over 40% in size
In short: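 Cytotoxicity counter-screen: live-cell protease activity measured by fluorescence (30 min reagent step) in the same wells. Cells were VM7Luc4E2 with endogenous ER-alpha and ERE-driven luciferase, treated 22 hr at 37C alongside 0.1 nM 17beta-estradiol final.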

[12] = qHTS assay to identify small molecule antagonists of the androgen receptor (AR) signaling pathway using the MDA cell line in the presence of 0.5 nM R1881 - cell viability counter screen (AID 1259242); further: nearly all actives have a fitted effect of over 45% in size
In short: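 MDA-kb2 cells (human breast carcinoma, stably carrying MMTV-luciferase reporter) were exposed to compounds with 0.5 nM R1881 (final) for 16 hr at 37C, 0% CO2; viability then read as live-cell protease fluorescence (CellTiter-Fluor, 30 min) in the same wells.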

[13] = target: Estrogen receptor (Homo sapiens) (UniProt P03372); assay: qHTS assay to identify small molecule antagonists of the estrogen receptor alpha (ER-alpha) signaling pathway using the BG1 cell line in the presence of 0.1 nM 17-beta-estradiol (AID 1259244); further: nearly all actives have a fitted effect of over 50% in size
Sequence of Estrogen receptor (Homo sapiens) (P03372 whole entry, looked up): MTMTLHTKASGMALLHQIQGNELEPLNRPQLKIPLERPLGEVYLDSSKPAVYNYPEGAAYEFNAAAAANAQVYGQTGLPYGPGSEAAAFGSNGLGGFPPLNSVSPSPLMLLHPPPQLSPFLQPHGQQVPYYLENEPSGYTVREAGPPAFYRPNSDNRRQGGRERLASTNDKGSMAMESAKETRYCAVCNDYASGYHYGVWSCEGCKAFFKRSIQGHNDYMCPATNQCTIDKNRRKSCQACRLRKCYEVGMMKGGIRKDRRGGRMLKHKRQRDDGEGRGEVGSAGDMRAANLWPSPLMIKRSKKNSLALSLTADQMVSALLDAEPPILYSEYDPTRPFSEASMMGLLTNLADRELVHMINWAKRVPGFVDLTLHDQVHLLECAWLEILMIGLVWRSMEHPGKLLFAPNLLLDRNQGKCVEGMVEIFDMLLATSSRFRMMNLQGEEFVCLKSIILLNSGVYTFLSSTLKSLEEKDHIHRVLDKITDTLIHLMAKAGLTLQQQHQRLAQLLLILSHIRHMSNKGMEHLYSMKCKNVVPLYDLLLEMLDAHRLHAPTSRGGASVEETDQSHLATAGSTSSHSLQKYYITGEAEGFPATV
In short: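 VM7Luc4E2 cells (endogenous full-length ER-alpha, stable 4xERE-luciferase) were grown 5 days in phenol red-free medium with charcoal-stripped FBS, then exposed 22 h at 37C to compounds plus 0.1 nM (final) 17beta-estradiol; ONE-Glo luminescence read-out.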

[14] = qHTS assay to identify small molecule HDAC inhibitors (AID 1259364); further: top concentration of the series differs between compounds; nearly all actives have a fitted effect of over 45% in size
In short: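 Wild-type HCT-116 cells were plated overnight, exposed to compounds for 2 h at 37 °C, then given HDAC-Glo class I/II luminogenic reagent for 30 min at room temperature before luminescence was read.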

[15] = qHTS assay to identify small molecule HDAC inhibitors - cell viability counter screen (AID 1259365)
In short: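 CellTiter-Glo luminescence (30 min, room temperature) reported viability after a 2 h compound exposure at 37 C. Cells: wild-type HCT-116, 1,500 per well, seeded the night before.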

[16] = qHTS assay to identify small molecule agonists of the sonic hedgehog signaling (Shh) pathway - cell viability counter screen (AID 1259366); further: nearly all actives have a fitted effect of over 50% in size
In short: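 Cytotoxicity counter screen: CellTiter-Fluor reagent added after 23 h compound exposure, then 1 h at 37C and fluorescence read. Cells were 3T3 Gli1-Luc, seeded 2,000 per well and dosed 4 h post-plating.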

[17] = qHTS assay to identify small molecule phospholipidosis (PLD) inducers (AID 1259344; active means well fitted curve in the direction sought with a large enough effect; an effect the other way counts as inactive or inconclusive)
In short: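 HepG2 cells grown on collagen I take up LipidTOX Red while exposed to compound for 24 h; after fixation they are imaged at 20x and pit metrics are extracted.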

[18] = qHTS assay to identify small molecule antagonists of the sonic hedgehog signaling (Shh) pathway - cell viability counter screen (AID 1259367); further: nearly all actives have a fitted effect of over 55% in size
In short: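 After a 4 hr settling period, 3T3 Gli1-Luc cells were treated with DMSO-dissolved chemicals and conditioned medium, kept 24 hr at 37C in 5% CO2, and assayed for viability by CellTiter-Fluor fluorescence following 1 hr reagent incubation.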

[19] = qHTS assay to identify small molecule agonists of the sonic hedgehog signaling (Shh) pathway (AID 1259368; calls by dose curve; further: series mostly up to about 92 µM; nearly all actives have a fitted effect of over 15% in size)
In short: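 NIH/3T3-derived 3T3Gli1-Luc cells carrying a stably integrated Gli1 response element–firefly luciferase reporter were plated, left 4 hr at 37 C, then given compounds in DMSO for 24 hr. Luminescence was read 30 min after adding luciferase reagent.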

[20] = target: Androgen receptor (Homo sapiens) (UniProt P10275); assay: qHTS assay to identify small molecule antagonists of the androgen receptor (AR) signaling pathway using the MDA cell line in the presence of 0.5 nM R1881 (AID 1259243); further: nearly all actives have a fitted effect of over 50% in size; further: potency means the concentration at half of the fitted maximal effect
Sequence of Androgen receptor (Homo sapiens) (P10275 whole entry, looked up): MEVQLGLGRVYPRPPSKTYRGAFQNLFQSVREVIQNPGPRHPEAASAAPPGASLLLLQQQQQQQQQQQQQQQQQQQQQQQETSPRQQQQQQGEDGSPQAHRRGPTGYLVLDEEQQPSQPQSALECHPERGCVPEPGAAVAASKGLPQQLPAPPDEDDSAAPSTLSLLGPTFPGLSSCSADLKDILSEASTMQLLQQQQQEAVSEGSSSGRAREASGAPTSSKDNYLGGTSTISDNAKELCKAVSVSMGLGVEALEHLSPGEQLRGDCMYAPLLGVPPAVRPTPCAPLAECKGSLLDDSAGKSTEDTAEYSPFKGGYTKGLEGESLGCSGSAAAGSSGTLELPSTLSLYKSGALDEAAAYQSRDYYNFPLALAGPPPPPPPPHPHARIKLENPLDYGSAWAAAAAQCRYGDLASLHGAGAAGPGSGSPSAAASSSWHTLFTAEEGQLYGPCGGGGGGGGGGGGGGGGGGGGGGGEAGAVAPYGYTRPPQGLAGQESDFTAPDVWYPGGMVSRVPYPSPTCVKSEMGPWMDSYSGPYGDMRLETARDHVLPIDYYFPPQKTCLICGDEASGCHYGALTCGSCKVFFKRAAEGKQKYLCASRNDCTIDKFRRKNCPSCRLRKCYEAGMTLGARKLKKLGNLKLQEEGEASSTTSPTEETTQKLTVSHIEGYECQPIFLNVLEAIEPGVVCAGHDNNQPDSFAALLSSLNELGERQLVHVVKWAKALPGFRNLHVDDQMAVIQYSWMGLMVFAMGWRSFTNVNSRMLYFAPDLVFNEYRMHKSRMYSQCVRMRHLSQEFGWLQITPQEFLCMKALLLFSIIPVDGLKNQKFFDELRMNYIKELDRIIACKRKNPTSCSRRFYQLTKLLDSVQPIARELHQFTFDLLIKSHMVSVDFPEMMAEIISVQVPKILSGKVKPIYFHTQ
In short: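 MDA-kb2 human breast carcinoma cells carrying an MMTV-luciferase reporter (AR- and GR-responsive) were plated, rested 5 hr at 37C, dosed with compounds, then stimulated with 0.5 nM R1881 (final) for 16 hr; luminescence was read after ONE-Glo.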
On the % scale 0 is the no-effect control and ±100 the full control effect.

CCOc1ccc(NC(N)=O)cc1
inactive: Potency [1] | Potency [2] | Potency [3] | Potency [4] | outcome [5] | Potency [6] | Potency [7] | Potency [8] | Potency [9] | Potency [10] | Potency [11] | outcome [12] | Potency [13] | Potency [14] | outcome [15] | Potency [16]

CC(C)(CO)[C@@H](O)C(=O)NCCC(=O)O
inactive: Potency [1] | Potency [2] | Potency [3] | Potency [4] | outcome [5] | Potency [6] | Potency [7] | Potency [8] | Potency [9] | Potency [10] | Potency [11] | outcome [12] | Potency [13] | outcome [17] | Potency [14] | outcome [15] | Potency [16] | Potency [18]

C[C@@H]1CN(c2c(F)c(N)c3c(=O)c(C(=O)O)cn(C4CC4)c3c2F)C[C@H](C)N1
inactive: cytotoxicity increase [1] 5.84% [at 15.8 µM] | cytotoxicity [2] 5.9% [at 15.8 µM] | cytotoxicity increase [3] -7.06% [at 15.8 µM] | cytotoxicity increase [4] -0.635% [at 15.8 µM] | activity change, negative = cytotoxic [5] 0.182% [at 15.8 µM] | activity change, negative = cytotoxicity [6] 4.31% [at 15.8 µM] | activity change, negative = cytotoxicity [7] 0.0014% [at 15.8 µM] | activity change [8] -0.126% [at 15.8 µM, stronger effect = higher value] | activity change, negative = cytotoxicity [9] 5.84% [at 15.8 µM] | cytotoxicity increase [10] 0.794% [at 15.8 µM] | activity change, negative = cytotoxicity [11] 1.55% [at 19 µM] | viability change, negative = cytotoxic [12] 0.0147% [at 19 µM] | activity change, negative = inhibition [13] -0.515% [at 19 µM] | outcome [17] | activity change, negative = inhibition [14] -1.07% [at 19 µM] | activity change, negative = cytotoxicity [15] 4.84% [at 19 µM] | viability change, negative = cytotoxic [16] 1.22% [at 19 µM] | viability change, negative = cytotoxic [18] 0.364% [at 19 µM] | activity change [19] -0.971% [at 18.9 µM, stronger effect = higher value]

CC(=O)OC1C2(C)CCC(C2)C1(C)C (stereo not given)
inactive: Potency [1] | Potency [2] | Potency [3] | Potency [4] | outcome [5] | Potency [6] | Potency [7] | Potency [8] | Potency [9] | Potency [10] | Potency [11] | outcome [12] | Potency [13] | Potency [14] | outcome [15] | Potency [16] | Potency [18] | Potency [19]

CN1CCN(C2=Nc3cc(F)ccc3Cc3ccccc32)CC1
active: Potency [20] 16.8 µM
inactive: Potency [1] | Potency [2] | Potency [3] | Potency [4] | outcome [5] | Potency [6] | Potency [7] | Potency [8] | Potency [9] | Potency [10] | Potency [11] | outcome [12] | Potency [13] | Potency [14] | outcome [15] | Potency [18]

CC(Oc1c(Cl)cccc1Cl)C1=NCCN1 (stereo not given)
inactive: Potency [1] | Potency [2] | Potency [3] | Potency [4] | outcome [5] | Potency [6] | Potency [7] | Potency [8] | Potency [9] | Potency [10] | Potency [11] | outcome [12] | Potency [20] | Potency [14] | outcome [15] | Potency [16] | Potency [18] | Potency [19]

CCOC(=O)[C@H](CCc1ccccc1)N[C@@H](C)C(=O)N1Cc2cc(OC)c(OC)cc2C[C@H]1C(=O)O
inactive: Potency [1] | Potency [2] | Potency [3] | Potency [4] | outcome [5] | Potency [6] | Potency [7] | Potency [8] | Potency [9] | Potency [10] | Potency [11] | outcome [12] | Potency [13] | outcome [17] | Potency [14] | outcome [15] | Potency [16] | Potency [18] | Potency [19]
